Records with an inconclusive call do not appear. Active and inactive are the calls of the source. Calls come from the whole dose curve; as a rule, active = well fitted curve in the direction sought with a large enough effect; inconclusive = small, poorly fitted or top-dose-only effect, or effect the other way, or another doubt; inactive = no such curve, though single readings can be large or run the other way.
target: Alpha-galactosidase A (Homo sapiens) (UniProt P06280); experiment: Confirmation of Inhibitors of Human alpha-Galactosidase Using Spleen Homogenate; conditions: alpha-galactosidase enzyme activity; series mostly up to 56.2 µM; activity change: at the top concentration; note: 0% is about no effect
Summary of the method: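 Human spleen homogenate (1 ug) with 1 mM 4-methylumbelliferyl-alpha-D-galactopyranoside in citrate-phosphate pH 5.0, 0.01% Tween-20, 37C 40 min; compounds 0.5 nM–58 uM final. Stopped at pH 10, fluorescence Ex 365/Em 440; AC50 from Hill fits.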

Chain of Alpha-galactosidase A (Homo sapiens) (P06280 32-429 limits assumed): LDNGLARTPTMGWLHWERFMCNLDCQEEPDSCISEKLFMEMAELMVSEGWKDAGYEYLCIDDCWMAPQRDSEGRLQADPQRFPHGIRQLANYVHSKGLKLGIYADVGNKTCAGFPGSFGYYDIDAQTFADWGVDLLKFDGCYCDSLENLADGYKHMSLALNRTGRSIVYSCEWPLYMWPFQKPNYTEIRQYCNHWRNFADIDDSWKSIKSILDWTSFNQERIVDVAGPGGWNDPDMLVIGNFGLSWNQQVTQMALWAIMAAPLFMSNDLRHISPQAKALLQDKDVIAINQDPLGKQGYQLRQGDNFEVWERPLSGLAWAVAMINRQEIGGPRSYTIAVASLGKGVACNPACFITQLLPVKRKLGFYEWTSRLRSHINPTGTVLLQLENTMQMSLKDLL

Activity change, inactive:
CC(C)c1nc2cc(C(=O)N3CCNC(=O)C3c3cccc(F)c3)ccc2o1 (configuration not stated) 0.0323%
CCc1ccc(-c2nc(-c3cc4ccc(OC(C)=O)cc4oc3=O)sc2C)cc1 2.98%
Cc1cc(C)c(C(=O)Cn2cnc3cc([N+](=O)[O-])ccc3c2=O)cc1C 11.1% [at 23.6 µM]
OC[C@H]1NC[C@@H](O)[C@@H](O)[C@@H]1O -8.03%
COc1ccc(OC)c(/C=C/C(=O)N(C)CC(=O)Nc2ccc(C)cc2)c1 11.4% [at 23.6 µM]
Brc1ccc(C=Nc2ccc(Nc3ccccc3)cc2)s1 -2.92%
CCOc1c(Cl)cc(CNc2ccc3[nH]c(=O)[nH]c3c2)cc1OC -5.26%
Cc1[nH]n(C(N)=S)c(=O)c1N=Nc1ccc2ccccc2c1 3.36%
Nc1cccc(S(=O)(=O)N2CCOCC2)c1 10.9%
COC(=O)CSc1ccc(C#N)c(SCC(=O)OC)c1 7.51% [at 23.6 µM]
O=C(Nc1cc(S(=O)(=O)N2CCOCC2)ccc1N1CCCC1)c1cc(=O)[nH]c2ccccc12 -1.95% [at 23.6 µM]
Cc1sc(-c2cc3cc(Cl)ccc3oc2=O)nc1-c1ccccc1 10.1%
N#Cc1c(-c2ccccc2)nc(SCc2nc(N)nc(N3CCCCC3)n2)[nH]c1=O 6.63%
COC(=O)c1cc(OC)c(OC)cc1NC(=O)CCCCCN1C(=O)CCC1=O 10.8% [at 23.6 µM]
Cc1ccc(S(=O)(=O)N2CCOCC2)cc1C 6.39%
CCOc1c(Br)cc(CNc2ccc(N3CCN(C(C)=O)CC3)cc2)cc1OC -1.36%
COc1cc(C2C(C(=O)c3ccco3)=C(O)C(=O)N2CC2CCCO2)ccc1O (configuration not stated) -5.75%
COc1ccc(C(=O)N2CCN(c3ccc([N+](=O)[O-])c(NCCc4ccc(OC)c(OC)c4)c3)CC2)cc1 8.32%
COc1ccc(NC(=O)CC2Nc3cc(C)c(C)cc3NC2=O)c([N+](=O)[O-])c1 (configuration not stated) -2.6%
O=S(=O)(c1ccccc1Br)N1CCOCC1 8.81%
O=S(=O)(c1ccccc1)N1CCN(c2ccccc2)CC1 0.829%
O=S(=O)(c1ccc(O)cc1)N1CCOCC1 -2.33%
O=C(O)c1cc(NCc2ccccc2)ccc1N1CCOCC1 -1.74%
Clc1cc2c(cc1/C=C/c1ccc3ccccc3n1)OCO2 9.14%
CC(=O)Nc1c(S(=O)(=O)c2ccccc2)c2nc3ccccc3nc2n1Cc1ccccc1 48.2%
Cc1ccc2c(=O)c3ccccc3n(CCCN)c2c1C -8.95%
CCOc1cc(/C=C2\SC(N)=NC2=O)ccc1O -4.17%
C=CCCCCCCCCCCCc1ccco1 -17.2% [at 287 µM]
OCC1NCC(O)C(O)C1O (configuration not stated) -3.01%
CCCN1CNc2c(c(=O)[nH]c(=S)n2CCc2ccc(OC)c(OC)c2)C1 1.78% [at 23.6 µM]
CC1(C)CC(=O)c2cc(C(=O)NC3CCSC3=O)c(=O)n(-c3ccccc3)c2C1 (configuration not stated) 3.01% [at 23.6 µM]
CCCc1cc(-c2nc(N)ncc2-c2ccc3c(c2)OCCCO3)c(O)cc1OC -7.45%
O=C(O)c1cc(NCc2c(F)cccc2Cl)ccc1N1CCOCC1 -8.02%
Cc1ccc(S(=O)(=O)NC(=O)NN2CCCCCC2)cc1 -0.482%
CC(=O)c1ccc(NC(=O)COc2ccccc2-c2nc(C)no2)cc1 -1.56%
COc1ccccc1CNc1ccc(N2CCOCC2)c(C(=O)O)c1 -4.04%

outcome, inactive:
Oc1ccc(NCc2ccccc2OCc2ccccc2)cc1
